An excerpt weighted towards active compounds, which were near 2.2% of everything screened.
IEC-6 cytotox = counter-screen for KLF5 inhibitors: cytotoxicity in IEC-6 cells; IEC-6 cytotoxicity, luminescence viability; inhibition, % at 5 µM; AID 1825; 290,000 tested, 0.78% active; in the data active means inhibition above about 22%
KLF5 inhibitor = suppresses KLF5 promoter-driven expression | 290,000 tested, 0.23% active | DLD-1 KLF5 promoter-luciferase reporter, luminescence | inhibition, % at 5 µM;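 active means inhibition above a per-plate limit of that plate's mean compound inhibition plus 3 SD, cut at about 60% in these data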;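 further: higher means less KLF5 promoter-driven luciferase light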
BaF3 tox = parental Ba/F3 viability inhibition as JAK2V617F counter-screen; CellTiter-Glo ATP luminescence; inhibition, % at 5.6 µM; 220,000 tested, 1.1% active; AID 1486;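 active means inhibition above a per-campaign cutoff, the mean inhibition of all tested compounds plus 3 SD, cut at about 27% in these data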
APP 5UTR inh = APP translation inhibition | inhibition, % at 2 µM | AID 1285 | SH-SY5Y APP 5'UTR-luciferase reporter, luminescence | 190,000 tested, 0.82% active;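 active means inhibition above a set limit, derived from the sample mean plus 3 SD, cut at about 45% in these data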
aSyn 5UTR inh = MLPCN primary screen, SNCA 5' untranslated region | alpha-synuclein 5'UTR reporter, inhibitor activity | 300,000 tested, 0.82% active | inhibition, % (tested at 7.5 µM); in the data active means inhibition above about 60%;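 further: H4 neuroglioblastoma cells stably carrying SNCA 5'UTR luciferase fusion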
Ba/F3 V617F tox = loss of viability in JAK2V617F-driven Ba/F3 cells. Ba/F3 EpoR-JAK2V617F viability, ATP luminescence. inhibition, % at 5.6 µM. 220,000 tested, 1.1% active;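 active means inhibition above the campaign mean plus 3 SD over all tested compounds, cut at about 24% in these data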;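 further: cytokine-independent growth of Ba/F3 cells driven by EpoR plus mutant JAK2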
Numbers stand for hits; i = inactive; ? = inconclusive; nt = no result shown.

SMILES	IEC-6 cytotox	KLF5 inhibitor	BaF3 tox	APP 5UTR inh	aSyn 5UTR inh	Ba/F3 V617F tox
O=C(COC(=O)c1ccco1)Nc1nnc(-c2ccccc2)o1	nt	nt	nt	nt	i	nt
COc1ccc(-n2ncc3c(N4CCN(c5cccc(C)c5C)CC4)ncnc32)cc1	i	i	nt	nt	i	nt
O=C(COC(=O)C1(c2cccc(F)c2)CCCC1)NCc1cccs1	i	i	i	i	i	i
COc1ccc(CCNC(=O)C2c3ccccc3C(=O)N2CCC(C)C)cc1OC (stereo not given)	i	i	nt	nt	i	nt
Clc1ccc(-c2c[n+](Cc3ccc(Br)cc3)c3n2CCCCC3)cc1	i	i	69.1	nt	i	61.9
CCOc1ccccc1NC(=O)CSc1nnc(-c2cccnc2)o1	nt	nt	nt	nt	i	nt
O=[N+]([O-])c1cccc(-c2ccc(/C=N/Nc3nc(N4CCCCC4)nc(N4CCCCC4)n3)o2)c1	i	i	i	i	73	i
CC1(C)C2CCC1(C)C(OCC[N+](C)(C)CC(=O)OC1CCCCC1)C2 (stereo not given)	i	i	83	i	i	100
CCCCCC(=O)NC(=S)Nc1ccccc1C(=O)OC	i	i	i	71.5	i	i
CCOc1ccc(N(CC(=O)Nc2ccccc2C)S(=O)(=O)c2c(C)noc2C)cc1	62.7	i	53.5	65.9	?	78.2
O=C1CCCc2nc3c(cc21)C(O)Oc1c-3ccc2ccccc12 (stereo not given)	i	i	i	i	i	i
O=C(N/N=C/c1ccc(Br)s1)c1ccc([N+](=O)[O-])cc1	i	i	i	i	84	i
COc1cccc(C(=O)N/N=C(/c2ccccc2)c2ccccn2)c1	i	i	97	i	73	101
CCCN1CCC(=NNc2ccc(S(=O)(=O)N3CCOCC3)cc2[N+](=O)[O-])CC1	i	i	i	88.1	64.1	i
CCOC(=O)c1[nH]c(C)c(C(=O)OC)c1C	i	i	i	nt	i	i
O=C(C1=C[C@@H](c2ccc(Br)cc2)C[C@@H](OCc2ccc(CO)cc2)O1)N1CCN(Cc2ccc3c(c2)OCO3)CC1	i	i	i	i	i	i
O=C(N/N=C/C(Br)=C\c1ccccc1)c1ccc2nc[nH]c2c1	i	i	i	83	i	i
COc1ccc(CCn2c(=O)[nH]c3cc(C(=O)N4CCN(c5ccccn5)CC4)ccc3c2=O)cc1OC	i	i	i	i	i	i
Cc1c(-c2ccncc2)oc2ccc(Br)cc2c1=O	i	i	i	i	i	i
Nc1nonc1-n1nnc(C(=O)N/N=C/c2ccccc2F)c1CN1CCc2ccccc21	i	i	nt	nt	i	nt
Cc1ccc2c(c1)N(C)/C(=C/c1cccc[n+]1CCO)S2	i	i	nt	nt	i	nt
Cc1nsc2c1ccc1ccccc12	i	i	i	i	i	i
O=C(N/N=C/c1ccc(O)c2ncccc12)c1cccc(Br)c1	i	i	52	63	67	92
Fc1ccc(NC(=S)N2CCc3ccccc3C2)c(F)c1	i	i	39	i	i	i
COc1ccc(CNC(=O)CN(C)S(=O)(=O)c2ccc3c(c2)c(=O)n(C)c(=O)n3C)cc1	i	i	nt	nt	i	nt
SMILES	IEC-6 cytotox	KLF5 inhibitor	BaF3 tox	APP 5UTR inh	aSyn 5UTR inh	Ba/F3 V617F tox
CCCCN(Cc1ccccc1)S(=O)(=O)c1ccc2[nH]c(=O)oc2c1	i	i	i	48.9	i	i
CC(=O)Nc1cccc(Oc2ncnc3scc(-c4ccc(C(C)C)cc4)c23)c1	26	i	i	i	i	i
Cc1ccc(OCC(=O)N/N=C\c2cn(Cc3ccccc3)c3ccccc23)cc1C	i	i	i	i	76	i
O=C(CNC(=O)c1ccco1)OCC(=O)c1ccc(Cl)cc1Cl	i	i	i	i	i	i
Nc1cc(Oc2ccc(F)cc2F)cc([N+](=O)[O-])c1	i	i	i	i	i	i
Cc1cc(C)n(-c2nc(NCCCN(C)C)c3c4c(sc3n2)CCCC4)n1	i	i	i	nt	i	i
CN1/C(=C\P(=O)(N(C)C)N(C)C)C(C)(C)c2ccccc21	i	i	62.4	i	i	61.1
CN1/C(=C\C(=O)CN2C(=O)NC3(CCCCCC3)C2=O)C(C)(C)c2ccccc21	i	i	46	i	i	41
NC(=O)c1ncn([C@@H]2O[C@H](CO)[C@@H](O)[C@H]2O)n1	i	i	i	i	i	i
Cc1cccc(NC2=C/C(=N/S(=O)(=O)c3cccs3)c3ccccc3C2=O)c1	i	i	i	i	nt	i
Cn1c(CNC(=O)c2ccc(F)cc2)nc2ccccc21	i	i	i	i	i	i
O=C(Cc1csc(Nc2nc(=S)[nH]c3ccccc23)n1)NCCCN1CCN(c2ccccc2F)CC1	i	i	i	i	92	i
Cc1nc(=O)c(-c2ccccc2)c(C)n1Cc1ccccc1	i	i	i	48	i	i
CCc1nnc(N/N=C/c2cccs2)n1N	94.4	i	i	i	i	i
CN1C2C=C3C(C#N)=C(N)C(C#N)(C#N)[C@@H](c4cccc(F)c4)[C@@H]3C1CC2 (stereo not given in full)	i	i	i	i	i	i
COc1ccc(C2=NS(=O)(=O)N(C)C(C(=O)N3CCCCC3)=C2)cc1OC	i	i	nt	nt	i	nt
CCc1ccc(/C=C2\SC(=S)N(CCCC(=O)Nc3ccc(C(=O)O)cc3)C2=O)cc1	i	i	nt	nt	108.6	nt
Cc1ccc2c(c1)C=CC(C#N)N2C(=O)c1ccccc1 (stereo not given)	40.1	i	35.9	93.9	i	78.4
CC1=[N+](C)c2ccc3ccccc3c2C1(C)C	i	i	54	i	i	53
COc1ccc(C(=O)Nc2nc3ccccc3s2)cc1	i	i	nt	nt	67	nt
Cc1cc(C(=O)NNC(=O)COc2ccccc2Cl)n[nH]1	i	i	nt	nt	i	nt
CCOc1cccc2sc(N(CCCN(C)C)C(=O)c3ccc(S(=O)(=O)N(CC)Cc4ccccc4)cc3)nc12	i	i	nt	nt	71	nt
CSc1nc(-c2ccccc2)nc(NC(=O)C(C)C)c1C(C)=O	i	i	i	54	i	i
COc1cc2cc(/C=C/C(=O)c3ccco3)c(Cl)nc2cc1OC	i	i	i	50.1	i	i
Cc1cccn2c(=O)c3cc(C#N)c(=N)n(CCN4CCOCC4)c3nc12	i	i	i	46.8	i	i
SMILES	IEC-6 cytotox	KLF5 inhibitor	BaF3 tox	APP 5UTR inh	aSyn 5UTR inh	Ba/F3 V617F tox
CCOc1ccc(Br)cc1S(=O)(=O)N1CC(C)OC(C)C1 (stereo not given)	i	i	i	i	i	i
C/C(=N\NC(=O)C(C)Oc1ccc([N+](=O)[O-])cc1)c1ccccn1 (stereo not given)	i	i	i	63.1	72.3	i
CC(=O)c1ccc(S(=O)(=O)N(C)CC(=O)N2CCCCCC2)cc1	i	i	nt	nt	i	nt
COc1ccc(CC(=O)OCC(=O)N(C)C2CCS(=O)(=O)C2)cc1OC (stereo not given)	nt	nt	nt	nt	i	nt
CCOc1ccc2nc3cc(NCc4ccc(OC)cc4)ccc3c(N)c2c1	i	i	nt	nt	109	nt
C=CCN(C(=O)Nc1ccc(Cl)cc1)C1CC(=O)N(c2ccc(OC)cc2)C1=O (stereo not given)	i	i	i	47	i	i
Oc1ccc2ccccc2c1N=Nc1ccccn1	i	i	i	83.3	74.7	i
C=CCN1C=CC(=C/C=C(/C#N)C(=O)OCC)C=C1	i	i	i	i	i	i
CCCCC(=O)NC(c1ccc(Cl)cc1Cl)c1ccc2cccnc2c1O (stereo not given)	i	i	nt	nt	91.6	nt

Source: PubChem (several laboratories)
